# Source: PubChem BioAssay (NCATS)
# Results filed as inconclusive are left out. Calls of active or inactive are those of the source. The call rests on the fitted dose curve; in most records, active means well fitted inhibition curve with a large enough effect; inconclusive means small, poorly fitted or top-dose-only effect; inactive means flat fitted curve, though single readings scatter.
# Experiment: P-glycoprotein substrates identified in KB-8-5-11 adenocarcinoma cell line, qHTS therapeutic library screen (AID 1346987); further: nearly all actives have a fitted effect of over 65% in size
# Conditions: KB-8-5-11 (P-gp overexpressing) viability, CellTiter-Glo, 72 h; series mostly up to 44.5 µM; activity change, negative = cytotoxicity: at the top concentration
# How it was run: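 Luminescence from CellTiter-Glo, read 5 min after addition, quantified survival of KB-8-5-11 (P-gp-overexpressing) cells exposed to compounds for 72 h. AC50 was derived from concentration-response curves.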
# On the % scale 0 is the no-effect control and ±100 the full control effect; potency means the concentration at half of the fitted maximal effect.
SMILES,outcome,"activity change, negative = cytotoxicity",Potency
CC(C)(O)C1CC(=O)C2(C)C(CCC3(C)C(c4ccoc4)OC(=O)C4OC432)C12CCC(=O)OC2 (centres undefined),inactive [at 17.3 µM],–,–
O=C(NCCCN1CCC2(CC1)OCc1ccccc12)[C@H]1CCCN1Cc1ccccc1,–,-10.9% (inactive),–
CCOc1ccc(CCNC(=O)c2cc3sc(Cl)cc3n2C)cc1OCC,–,-20.2% (inactive),–
C=CC(=O)N1CC(N2CCN(C(=O)CNc3cc(C4CC4)c(Cl)cc3O)CC2)C1,inactive,–,–
CCOC(=O)[C@H](CCc1ccccc1)N[C@H]1CCCN2CCC[C@@H](C(=O)O)N2C1=O,–,-7.1% (inactive),–
C/C(=C(/CCO)SSCC1CCCO1)N(C=O)Cc1cnc(C)nc1N (centres undefined),–,–,inactive
CC(C)CCNc1ncccc1C(=O)N1CCN(Cc2ccccc2)CC1,–,-22.2% (inactive),–
C[C@H](/C=C/[C@H](C)C(C)(C)O)[C@H]1CC[C@H]2/C(=C/C=C3C[C@@H](O)C[C@H](O)C3)CCC[C@]12C,–,–,8.2 µM (active)
Cc1cc(OCCCS(C)(=O)=O)cc(C)c1-c1cccc(COc2ccc(C3=CC(=O)NS3=O)cc2)c1 (centres undefined),–,-17.9% (inactive),–
CCC(C)/C=C(C)/C=C/C1=CC2=CC(=O)C3(C)OC(C)(O)C(C(=O)OC)C3C2=CO1 (centres undefined),–,2.48% [at 17.3 µM] (inactive),–
COc1cc2c(Nc3cc(F)c(Cl)c(Cl)c3)ncnc2cc1OCC1CCCN(C)CCC1,–,–,16.4 µM (active)
Cc1cc2ncc(C(=O)NCC(C)(C)NCC(=O)N3CCC[C@H]3C#N)cn2n1,–,8.79% (inactive),–
CCC(C)C(=O)OC1C(C)C2(O)C(C=C(CO)CC3(O)C(=O)C(C)=CC32)C2C(C)(C)C12OC(=O)C(C)C (centres undefined),–,-25% [at 17.3 µM] (inactive),–
COC(=O)C1=COC(O[C@@H]2O[C@H](CO[C@@H]3O[C@H](COC(=O)/C=C\c4ccc(O)cc4)[C@@H](O)[C@H](O)[C@H]3O)[C@@H](O)[C@H](O)[C@H]2O)C2C(CO)=CCC12 (some centres undefined),–,3.67% [at 17.3 µM] (inactive),–
CC(=O)O[C@H]1CC[C@@]2(C)C(=CC[C@H]3[C@@H]4CC[C@H](C(C)=O)[C@@]4(C)CC[C@@H]32)C1,–,9% (inactive),–
CN1CC(O)c2cc(N=NC(N)=O)c(O)cc21 (centres undefined),–,-12.5% (inactive),–
O=C(NCC1(N2CCN(c3ccccc3)CC2)CCOCC1)c1cccnc1Sc1ccccc1,–,-8.67% (inactive),–
CCCCCCCCC(=O)N[C@H](CN1CCCC1)[C@H](O)c1ccc2c(c1)OCCO2,–,–,16.4 µM (active)
CC(C)C(C)C(O)C1CC23CC(=O)C4(O)C(=C2CCC3C1C)C=CC1(O)CC(O)CCC14C (centres undefined),–,-3.25% [at 17.3 µM] (inactive),–
CCCCCCCCCCCCCCCC(=O)OC/C=C(C)/C=C/C=C(C)/C=C/C1=C(C)CCCC1(C)C,–,2.5% (inactive),–

SMILES,outcome,"activity change, negative = cytotoxicity",Potency
CCCC(CCC)C(N)=O,–,0.374% (inactive),–
Cn1cc(-c2ccc(S(=O)(=O)n3ccc(/C=C/C(=O)Nc4ccccc4N)c3)cc2)cn1,–,–,2.59 µM (active)
CCCC(Nc1nc(-c2ccc(NC(=O)NCC)c(OC)c2)ncc1C)c1cccnc1 (centres undefined),–,–,1.16 µM (active)
CC(=O)O[C@H]1CC(C)(C)CC2[C@]13CO[C@@]21CCC2[C@@]4(C)CC[C@H](O[C@@H]5OC[C@H](O[C@@H]6O[C@H](CO)[C@@H](O)[C@H](O)[C@H]6O[C@@H]6OC[C@@H](O)[C@H](O)[C@H]6O)[C@H](O)[C@H]5O[C@@H]5O[C@H](CO)[C@@H](O)[C@H](O)[C@H]5O)[C@@](C)(CO)C4CC[C@@]2(C)[C@]1(C)C[C@H]3O (some centres undefined),–,-5.92% [at 9.29 µM] (inactive),–
C[C@H]1CC[C@@]2(OC1)O[C@H]1CC3C4CC[C@H]5C[C@@H](O)CC[C@]5(C)C4=CC(=O)[C@]3(C)[C@H]1[C@@H]2C (some centres undefined),–,-1.11% [at 17.3 µM] (inactive),–
COC1CC(O[C@H]2CC[C@]3(C)C4CC[C@]5(C)C(C6=CC(=O)OC6)=CCC56OC46CC[C@@H]3C2)OC(C)C1O[C@@H]1O[C@H](CO[C@@H]2O[C@H](CO)[C@@H](O)[C@H](O)[C@H]2O)[C@@H](O)[C@H](O)[C@H]1O (some centres undefined),–,–,3.1 µM (active)
CC(C)c1cc(-c2ccc(F)c3ccccc23)nc(N)n1,–,-13.8% (inactive),–
CCCC(=O)O[C@]1(C(=O)COC(=O)CC)[C@@H](C)C[C@H]2[C@@H]3CCC4=CC(=O)C=C[C@]4(C)[C@@]3(F)[C@@H](O)C[C@@]21C,–,-16.2% (inactive),–
O=C(NC1(c2ccccc2)CC1)c1c(CN2CCC(N3CCCCC3)CC2)c(-c2cccc(C(F)(F)F)c2)nc2cc(Br)ccc12,–,–,23.1 µM (active)
O=C(NCc1ccc(OC(F)(F)F)cc1)C1c2c(F)cccc2C(=O)N1CCc1ccccn1 (centres undefined),–,-17.6% (inactive),–
CCCc1cc(C)n(C)c(=O)c1CN(C)C(=O)c1cc(-c2ccc(N3CCN(C(C)C)CC3)nc2)cc2c1cnn2C(C)C,–,-5.87% (inactive),–
CCOC(=O)N1c2ccc(C(F)(F)F)cc2C(N(Cc2cc(C(F)(F)F)cc(C(F)(F)F)c2)C(=O)OC)CC1CC (centres undefined),–,-7.27% (inactive),–
CC1(C)S[C@@H]2[C@H](NC(=O)C(C(=O)Oc3ccc4c(c3)CCC4)c3ccccc3)C(=O)N2[C@H]1C(=O)O (some centres undefined),–,9.54% (inactive),–
O=c1[nH]cnc2c([C@@H]3N[C@H](CO)[C@@H](O)[C@H]3O)c[nH]c12,inactive,–,–
Fc1ccc(-c2cncc(CN3CCN(c4cccc5c4OCCO5)CC3)c2)cc1,–,-26.7% (inactive),–
C=CC(=O)N1CCC[C@@H](n2nc(-c3cccc(C(=O)Nc4ccc(C(C)C)c(C)c4)c3)c3c(N)ncnc32)C1,–,-21.4% (inactive),–
CC(C)(O)C(=O)N1CCN(c2ccc(C(F)(F)F)c(C3=C(c4c[nH]c5ccccc45)C(=O)NC3=O)c2)CC1,inactive,–,–
Cc1cccc(N2CCN(C(=O)c3cc(S(=O)(=O)N(C)C)ccc3N3CCCC3)CC2)c1C,–,1.87% (inactive),–
CCOc1nc(NC(=O)Cc2cc(OC)ccc2OC)cc(N)c1C#N,–,-16.3% (inactive),–
